MEKK2wt PB1 HTS = raises or lowers MEK5 binding to wildtype human MEKK2 PB1 domain | Q9Y2U5 | bead flow cytometry, Alexa488-MEK5 binding to MEKK2 WT; actives lie on both sides | binding response (% of control), % at 10 µM | 290,000 compounds, 1.1% hits; in the data active means binding response below about 67% or above about 130%
MEKK3 PB1 HTS = raises or lowers MEK5 binding to the human MEKK3 PB1 domain; bead-based flow cytometry, Alexa488-MEK5 binding to MEKK3; actives lie on both sides; 0 = blocked by unlabeled MEK5, 100 = vehicle; 290,000 compounds, 1.4% hits; binding response (% of control), % at 10 µM;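 active means binding response more than 3 SD above or below the average of its plate-row segment, actives on both sides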;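 further: Alexa488 bead fluorescence after subtracting the streptavidin-only scavenger bead signal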
MEKK2 mut-MEK5 = signal of MEK5 binding to mutant human MEKK2 PB1 domain; 290,000 compounds, 0.35% hits; bead flow cytometry, Alexa488-MEK5 binding to MEKK2 mutant; AID 1530; percent response, % at 10 µM; in the data active means percent response above about 24%, passing the limit was not always enough
GRK2 aptamer HTS = human GRK2 inhibition via aptamer displacement | bead flow cytometry, FAM-aptamer displacement from GRK2 | 330,000 compounds, 0.59% hits | P25098 | inhibition of aptamer binding, % at 10 µM | AID 488847;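 active means inhibition of aptamer binding above 40%, roughly 3 SD of noise, on plates passing a quality check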;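 further: median bead fluorescence of bound FAM aptamer so fluorescent compounds give negative values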
Target sequence (P25098 whole entry, looked up): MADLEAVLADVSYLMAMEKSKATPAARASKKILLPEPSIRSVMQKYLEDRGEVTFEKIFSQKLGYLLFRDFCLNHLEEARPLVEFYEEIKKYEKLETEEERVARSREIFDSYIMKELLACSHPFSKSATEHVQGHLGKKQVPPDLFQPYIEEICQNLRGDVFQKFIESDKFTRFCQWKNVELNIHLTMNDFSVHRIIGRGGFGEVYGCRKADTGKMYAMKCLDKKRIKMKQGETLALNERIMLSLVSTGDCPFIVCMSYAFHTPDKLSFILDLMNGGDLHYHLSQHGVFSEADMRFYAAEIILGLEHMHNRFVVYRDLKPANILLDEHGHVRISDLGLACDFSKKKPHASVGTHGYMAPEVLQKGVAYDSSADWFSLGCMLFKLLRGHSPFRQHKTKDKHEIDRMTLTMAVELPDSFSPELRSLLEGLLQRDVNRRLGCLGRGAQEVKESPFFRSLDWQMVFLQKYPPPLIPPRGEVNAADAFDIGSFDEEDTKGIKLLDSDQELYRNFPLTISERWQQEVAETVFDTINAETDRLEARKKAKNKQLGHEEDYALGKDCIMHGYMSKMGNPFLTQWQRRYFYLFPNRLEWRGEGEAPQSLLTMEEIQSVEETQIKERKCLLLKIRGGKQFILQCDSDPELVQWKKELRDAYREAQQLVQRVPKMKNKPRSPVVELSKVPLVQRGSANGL
MEKK2wt confirm = raises or lowers MEK5 binding to wildtype human MEKK2, retest; shares compounds with MEKK3 PB1 HTS; bead flow cytometry, Alexa488-MEK5 binding to MEKK2 WT; actives lie on both sides; binding response (% of control), % at 10 µM; 5,900 compounds, 2.4% hits; in the data active means binding response below about 16% or above about 210%; inactive means in between
MEKK2mut-MEK5 = signal of MEK5 binding to mutant human MEKK2, retest; bead flow cytometry, Alexa488-MEK5 binding to MEKK2 mutant; AID 1893; percent response, % at 10 µM; shares compounds with MEKK3 PB1 HTS; 5,900 compounds, 2% hits; in the data active means percent response mostly above about 71%, no sharp cut-off; inactive means mostly below about 38%;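 further: higher means compound restores mutant binding toward wildtype level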
MEKK3-MEK5 inh = MEKK3-MEK5 PB1 inhibition, single concentration confirmation; binding response (% of control), % at 10 µM; 5,900 compounds, 1.8% hits; bead flow cytometry, Alexa488-MEK5 binding to MEKK3; stronger effect = lower value; AID 1894; shares compounds with MEKK3 PB1 HTS;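 active means binding response below 72% of control, or above a set upper limit, though filed actives all read lower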;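 further: 100% = DMSO only wells and 0% = binding blocked by excess unlabeled MEK5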
* hit, by the source's call; nt = not tested or not shown; [ ] = another dose, or the depositor's remark. This is a sample that favours compounds with a hit; in the whole collection about 2.5% have one here.

SMILES	MEKK2wt PB1 HTS	MEKK3 PB1 HTS	MEKK2 mut-MEK5	GRK2 aptamer HTS	MEKK2wt confirm	MEKK2mut-MEK5	MEKK3-MEK5 inh
O=c1ccc(Cl)cn1Cc1ccccc1F	91	127*	7	8	95	-2	95
COc1ccc2c(/C=C/c3cc[n+](C)cc3)c[nH]c2c1	168*	104	48*	0	101	-1	93
Cc1ccc(S(=O)(=O)NC(=O)Nc2nnc(C)s2)cc1	0.0*[inhibitor]	0.0*[inhibitor]	-16	0	100	5	98
CC(C)=CC(=O)OCC(=O)Nc1cc(C)ccc1C	107	108	2	0	nt	nt	nt
CC(C)(C)n1ncc2c(=O)n(Cc3ccc(Cl)cc3Cl)cnc21	2.0*[inhibitor]	2.0*[inhibitor]	-69	10	105	-1	105
CCN(CC)c1nc(N)c([N+](=O)[O-])c(NCCO)n1	115	134*	1	0	82	-7	97
Cc1occc1-c1nnc(SCC(=O)NC2CC2)n1C	104	98	5	0	nt	nt	nt
Cc1cc(C)n2nc(SCC(=O)NCc3ccco3)nc2n1	87	77*[inhibitor]	-7	1	104	3	101
COc1cc2ccccc2cc1C(=O)NC(=S)Nc1cc(C(=O)O)ccc1C	110	129*	0	nt	100	0	103
O=c1c2cnn(-c3ccccc3)c2nnn1Cc1ccccn1	102	100	10	2	nt	nt	nt
Cc1ccc(S(=O)(=O)NCCOc2cc(C)ccc2C)cc1	105	104	6	0	nt	nt	nt
COc1cccc(Nc2ncccc2C(=O)Nc2ccccc2)c1	127	129*	6	1	105	6	102
C[C@@H]1CC=C[C@H]2[C@H]1C(=O)N(Cc1ccccc1)[C@H]2c1ccc(F)c(-c2ccc(N(C)C)cc2)c1	54*[inhibitor]	66*[inhibitor]	2	1	100	-12	98
NC(=O)CSc1nnc(COc2ccccc2)n1Cc1ccco1	120	131*	0	0	96	-3	97
COc1cc(OC)cc(C(=O)Nc2cccc(-c3ccc(N4CCOCC4)nn3)c2)c1	nt	nt	nt	5	nt	nt	nt
CCNC(=S)NNC(=O)c1cccc(Br)c1	101	114	3	0	nt	nt	nt
NCCNC(=O)c1c(NC(=O)c2ccccc2)sc2c1CCCC2	149*	110	30*	0	137	12	105
CCn1cc(-c2ccnc3cc(C(=O)O)nn23)c(C)n1	97	94	-2	6	nt	nt	nt
O=C(c1ccco1)N1CCN(c2cc(=O)n(C3CCCCC3)c(=O)[nH]2)CC1	101	103	-3	5	nt	nt	nt
CC(C)c1nnc(NC(=O)CSc2nnc(NC(=O)c3c(F)cccc3F)s2)s1	103	103	3	0	nt	nt	nt
CCCCn1c(N)c(N(Cc2ccccc2OC)C(=O)C(C)Oc2ccc(Cl)cc2)c(=O)[nH]c1=O (stereo not drawn)	98	95	2	0	nt	nt	nt
COc1ccc(Nc2ccnc3ccccc23)cc1	119	113	16	0	nt	nt	nt
CCOC(=O)N1CCN(C(=O)c2ccc3c(=O)n(-c4ccc(F)cc4)c(=S)[nH]c3c2)CC1	0.0*[inhibitor]	1.0*[inhibitor]	-21	9	94	-1	87
Cc1noc(C)c1CSc1nnc(-c2ccccc2)n1Cc1ccco1	101	99	-1	0	nt	nt	nt
Cc1ccsc1/C=N/N1CCN(C2c3ccccc3-c3ccccc32)CC1	91	82*[inhibitor]	-8	5	104	-3	102
SMILES	MEKK2wt PB1 HTS	MEKK3 PB1 HTS	MEKK2 mut-MEK5	GRK2 aptamer HTS	MEKK2wt confirm	MEKK2mut-MEK5	MEKK3-MEK5 inh
CCOC(=O)Cc1csc(NC(=O)/C=C\c2ccccc2Cl)n1	113	122	2	0	nt	nt	nt
Cn1c(C(=O)N2CCN(C(=O)c3ccco3)CC2)cc2c(=O)n3ccccc3nc21	129	138*	6	9	96	-5	97
Cc1ccc(-c2c[n+](CC(=O)N3c4ccccc4Sc4ccccc43)c3n2CCC3)cc1	152*	105	29	0	129	27	103
CC(C)C(=O)Nc1nnc(SCC(=O)NCc2ccco2)s1	106	139*	0	1	104	4	103
COCCNC(=O)c1cc(-c2ccccc2)n(Cc2cc(C)no2)n1	nt	nt	nt	2	nt	nt	nt
COc1ccc(CNC(=O)CN2CCN(c3ccc(F)cc3)CC2)cc1	103	99	2	0	nt	nt	nt
Cc1ccc(-c2nn(-c3ccccc3)cc2CO)cc1	110	107	11	2	nt	nt	nt
COc1ccc2ccccc2c1C1NC(=O)NC(C)=C1[N+](=O)[O-] (stereo not drawn)	103	99	6	1	nt	nt	nt
Cc1ccc(C)c(NC(=O)CSc2nnc(CNC(=O)c3ccco3)n2C)c1	94	98	5	2	nt	nt	nt
Cc1cc([N+](=O)[O-])nn1Cc1ccc(C(=O)N/N=C/c2ccccc2)cc1	108	100	47	0	nt	nt	nt
O=C(NNS(=O)(=O)c1ccc(Br)cc1)NC1CCCCC1	87	83	-8	1	nt	nt	nt
CC(C)CN1CCNC(=O)C1CC(=O)NCCc1ccc(C(F)(F)F)cc1 (stereo not drawn)	160*	104	36	0	113	5	102
CCC1SC(CC)C(=O)N(CC(=O)Nc2ccc3c(c2)OCO3)C1=O (stereo not drawn)	102	133*	0	0	109	3	102
COc1cc(C(=O)N2c3ccccc3CC2C)cc(OC)c1OC (stereo not drawn)	102	100	21	0	nt	nt	nt
CC(C)C[C@H](NC(=O)c1[nH]cnc1C(=O)N[C@@H](C)c1ccccc1)C(=O)OCc1ccccc1	1.0*[inhibitor]	1.0*[inhibitor]	1	2	102	-2	105
Cc1ccc(N=C(N(C)C)P(=O)(N(C)C)N(C)C)c(C)c1	77	72*[inhibitor]	-3	2	102	11	103
CCOC(=O)N1CCC(NC(=O)CCC(=O)N2CCOc3ccc(C)cc32)CC1	101	100	1	0	nt	nt	nt
O=C1OCC(CO)(CO)N=C1NNc1ccccc1Cl	100	102	1	0	nt	nt	nt
Cc1c(C(=O)C(=O)N2c3ccc(F)cc3CCC2C)c2ccccc2n1C (stereo not drawn)	108	141*	1	1	97	-4	104
c1ccc(SCc2nc3ccccc3s2)nc1	101	101	1	3	nt	nt	nt
C[C@@H]1CN(C(=O)c2nc3ccc(Cl)cn3c2CN[C@H]2CCCCNC2=O)C[C@H](C)O1	95	102	-3	0	nt	nt	nt
